# Reference: the supplement of paper PMC10338343
# ± gives the standard deviation.
# System: MILI (PIWIL2) piRISC loaded with piRNA #1 (26 nt)
# Test: pre-steady-state target cleavage rate (min^-1); guide: piRNA #1 5'p-UGAGGUAGUAGGUUGUAUAGUAUCCA; MIWI and MILI are mouse PIWI proteins and EfPiwi is from a freshwater sponge; tags in brackets are library labels; higher = faster piRNA-guided slicing of the target
# Conditions: auxiliary factor: 500 nM mouse GTSF1
# Outline: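 Sequencing of uncleaved targets, normalised to depth and to weakly complementary targets, was the readout of this Cleave-'n-Seq assay. A transcribed, DNA-blocked target RNA library (0.1 nM) was mixed with 1 nM active affinity-purified piRISC carrying one synthetic guide, with or without 500 nM GTSF1 partner protein, in HEPES–potassium acetate buffer at 33 °C for 0–8 or 0–960 min. Three trials were pooled, k3 was capped at 0.0001 min^-1, and a burst-and-steady-state fit gave the pre-steady-state cleavage rate.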
row,Sequence,pre-steady-state target cleavage rate
1,GGAGACCUUACUAUACAACCUACAUCCUCA,0.0472 ± 0.0095
2,GGAGACCUAUGAUAACAACCUACGACCUCA,0.0039 ± 0.0025
3,GGAGACCUAUCUAAACAUCCUACUACCUCA,0.116 ± 0.015
4,GGAGACCUUACUAUACAUCCUACUACGUCA,0.141 ± 0.022
5,GGAGACCUAUCUAUACAACGUAGUACCUCA,0.00772 ± 0.0031
6,GGAGACCUUACUAUUGAACCUACUACCUCA,0.137 ± 0.013
7,GGAGACCUAACUAUUCAACCUACUACGUCA,0.0338 ± 0.011
8,GGAGACCUAUGAAUACCAACCUACUACCUCA,0.00269 ± 0.0026
9,GGAGACCUAUGUAUACAACCUACUAGCCUCA,0.0572 ± 0.013
10,GGAGACCUAUGUUUACAACCUAGUACCUCA,0.00404 ± 0.0027
11,GGAGACCUAUGAUUACAACCUACUAGCUCA,0.00322 ± 0.0026
12,GGAGACCUUACUAAACUACCUACUACCUCA,0.104 ± 0.013
13,GGAGACGAUACUAUAGAACCAACUACCUCA,0.00326 ± 0.0028
14,GGAGACCUAUGAUAUCAAGCUACAACCUCA,0.00699 ± 0.0025
15,GGAGAGGAUUCUAUACAACCUACAACCUCA,0.0904 ± 0.012
16,GGAGACCUUACUAUACAACCAUACUACCUCA,0.0055 ± 0.0037
17,GGAGACCUAUGAUUACAAACUACUACCUCA,0.0225 ± 0.0059
18,GGAGACCUAUGAUAUGAACUACUACCUCA,0.00657 ± 0.0021
19,GGAGACCUAUGUAUCAACCUACUACCUCA,0.00951 ± 0.0023
20,GGAGACCUAUGAUAUGUUGCUUCUACCUGA,< 0.0001
21,GGAGACCUAUGAUAACAACCUACGUACCUCA,0.00286 ± 0.0027
22,GGAGACCUAACUAUACAACCUAGUUCCUCA,0.00721 ± 0.0051
23,GGAGACCUUACUUUACAACGUACUACCUCA,0.0199 ± 0.0047
24,GGAGACCUAUGAUAUCUAACCUACUACCUCA,0.00471 ± 0.0023
